Experimental data taken from PubChem BioAssay (Tox21).
Unmarked numbers belong to inactive results. Inconclusive results are not listed. Entries that show only a call come without a potency. The source made the active and inactive calls. Unless noted, the call rests on the fitted dose curve; in most records, active means well fitted curve in the direction sought with a large enough effect in the repeat runs; inconclusive means weak or mixed curves; inactive means no such curve, though single readings can be large; an effect the other way counts as inactive or inconclusive.

Assays:
[1] = qHTS assay to identify small molecule antagonists of the sonic hedgehog signaling (Shh) pathway (AID 1259369; calls by dose curve; further: nearly all actives have a fitted effect of over 45% in size; further: potency means the concentration at half of the fitted maximal effect)
How it was run: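 NIH/3T3-derived Gli1-Luc reporter cells plated 4 h, dosed with compound, then stimulated with conditioned medium for 24 h at 37 C. Firefly luciferase luminescence read after 30 min with detection reagent at room temperature.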

[2] = qHTS assay to identify small molecule agonists of the androgen receptor (AR) signaling pathway in the presence of an antagonist - cell viability counter screen (AID 1259379); further: nearly all actives have a fitted effect of over 25% in size; further: potency means the concentration at half of the fitted maximal effect;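 on activity change, negative = cytotoxicity: MDA-kb2 human breast cancer cells carrying an MMTV luciferase reporter; series mostly up to about 92 µM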
How it was run: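 MDA-kb2 cells (MMTV-luciferase, AR/GR), 3,000/well, 5 h attachment, then 3.0 µM nilutamide (final) and compounds at 15 concentrations. Viability by CellTiter-Fluor fluorescence after 16 h at 37 °C, 0% CO2, in the reporter wells.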

[3] = qHTS assay to identify small molecule agonists of the estrogen receptor beta (ER-beta) signaling pathway - cell viability counter screen (AID 1259380); further: nearly all actives have a fitted effect of over 30% in size
How it was run: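 ER-beta-UAS-bla HEK293T cells in medium with 2% charcoal-stripped FBS, pre-incubated 6 hr, then treated 16 hr at 37C. Cytotoxicity read in the same wells by CellTiter-Glo luminescence after 30 min at room temperature.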

[4] = qHTS assay to identify small molecule antagonists of the estrogen receptor beta (ER-beta) signaling pathway - cell viability counter screen (AID 1259382);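 further: HEK293T cells carrying ER-beta-UAS-bla reporter stimulated with estradiol; series mostly up to about 92 µM; nearly all actives have a fitted effect of over 55% in size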
How it was run: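 ER-beta-UAS-bla HEK293T cells in 2% charcoal-stripped FBS medium, treated with compound plus 1 nM 17-beta-estradiol for 16 h at 37C. Viability read by CellTiter-Glo luminescence after 30 min at room temperature in the same wells.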

[5] = biological target: Estrogen receptor (Homo sapiens) (UniProt P03372); assay: qHTS assay to identify small molecule agonists of the estrogen receptor alpha (ER-alpha) signaling pathway in the presence of an antagonist (AID 1259383; calls by dose curve; further: top concentration of the series differs between compounds; nearly all actives have a fitted effect of over 15% in size)
How it was run: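 VM7Luc4E2 cells express endogenous full-length ER-alpha with an ERE-luciferase reporter and were hormone-deprived for 5 days. Compounds at 15 concentrations were added with 10.0nM ICI-182,780 for 22hr at 37C. Luminescence was read with ONE-Glo.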

[6] = qHTS assay to identify small molecule agonists or antagonists of the thyroid stimulating hormone receptor (TSHR) signaling pathway - wild type cell line counter screen (AID 1259384; calls by dose curve)
How it was run: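 Wild-type HEK293 cells were plated 18 h at 37 C/5% CO2, pin-dosed with compound plus Ro20-1724 medium, held 30 min at room temperature, then given cAMP-d2 and anti-cAMP-cryptate; fluorescence was read after 1 h. Fifteen concentrations, triplicate.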

[7] = biological target: Thyrotropin receptor (Homo sapiens) (UniProt P16473); assay: qHTS assay to identify small molecule antagonists of the thyroid stimulating hormone receptor (TSHR) signaling pathway (AID 1259385; calls by dose curve; further: nearly all actives have a fitted effect of over 20% in size)
How it was run: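 TSHR-HEK293 cells were plated and held 18 h at 37C/5% CO2, then given compound plus Ro20-1724 and stimulated with TSH at 1.5 ng/mL final. After 30 min at room temperature, cAMP was detected with cAMP-d2/anti-cAMP-cryptate (1 h) by fluorescence.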

[8] = qHTS assay to identify small molecule agonists of the estrogen receptor alpha (ER-alpha) signaling pathway in the presence of an antagonist - cell viability counter screen (AID 1259386);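 further: series mostly up to about 92 µM; cells exposed to compounds for 22 h at 37 °C before the viability read; nearly all actives have a fitted effect of over 30% in size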
How it was run: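 Cell viability in VM7Luc4E2 cells (endogenous full-length ER-alpha) measured by CellTiter-Fluor fluorescence in the same wells as the luciferase screen. Cells pre-cultured 5 days in charcoal-stripped serum, then treated 22 h with compounds at 15 concentrations plus 10.0nM ICI-182,780.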

[9] = biological target: Progesterone receptor (Homo sapiens) (UniProt P06401); assay: qHTS assay to identify small molecule antagonists of the progesterone receptor (PR) signaling pathway (AID 1346795; active means well fitted inhibition curve with a large enough effect in the signal ratio in the repeat runs, not every such curve was filed as active; the % refers to the signal ratio)
How it was run: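 After 6 hr plating at 37C in 2% stripped-serum medium, PR-UAS-bla HEK293T cells got compounds, then 1 nM R5020. Sixteen hours later, LiveBLAzer substrate was applied for 2 hr at room temperature and fluorescence was recorded.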

[10] = qHTS assay to identify small molecule antagonists of the progesterone receptor (PR) signaling pathway - cell viability counter screen (AID 1346798); further: series mostly up to about 92 µM; nearly all actives have a fitted effect of over 50% in size
How it was run: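 Viability was determined by ATP-based luminescence (CellTiter-Glo) in PR-UAS-bla HEK293T cells cultured in 2% charcoal-stripped serum and incubated 16 hr with compounds under R5020 stimulation.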

[11] = qHTS assay to identify small molecule agonists of the progesterone receptor (PR) signaling pathway - cell viability counter screen (AID 1346799; calls by dose curve; further: nearly all actives have a fitted effect of over 45% in size)
How it was run: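 Viability was scored by ATP luminescence (CellTiter-Glo, 30 min, room temperature) in the same wells used for the reporter readout, after 16 hr compound exposure of PR-UAS-bla HEK293T cells.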

[12] = qHTS assay to identify small molecule antagonists of the TGF-beta/Smad signaling pathway - cell viability counter screen (AID 1346824); further: nearly all actives have a fitted effect of over 50% in size
How it was run: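 SBE-bla HEK 293T cells were plated overnight at 37 C, then given compounds in DMSO plus TGF-beta1 (added as 0.25 ng/mL solution) for 5 hr. After the bla read, CellTiter-Glo was added to the same wells and luminescence read after 30 min at room temperature.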

[13] = qHTS assay to identify small molecule agonists of the TGF-beta/Smad signaling pathway - cell viability counter screen (AID 1346829); further: top concentration of the series differs between compounds; nearly all actives have a fitted effect of over 45% in size
How it was run: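 Luminescence from CellTiter-Glo, read after a 30 min room-temperature incubation, gives cell viability of SBE-bla HEK 293T cells treated 5 hr with compounds at 37 C.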

[14] = qHTS assay to identify small molecule agonists of the TGF-beta/Smad signaling pathway (AID 1346859; active means well fitted activation curve with a large enough effect in the signal ratio in the repeat runs, not every such curve was filed as active; the % refers to the signal ratio; further: series mostly up to about 77 µM)
How it was run: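 Dual-wavelength fluorescence (460/530 nm emission) quantified beta-lactamase expression under the Smad binding element in HEK 293T cells following 5 hr compound treatment at 37 C.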

[15] = biological target: Thyrotropin-releasing hormone receptor (Homo sapiens) (UniProt P34981); assay: qHTS assay to identify small molecule antagonists of the thyrotropin-releasing hormone receptor (TRHR) signaling pathway (AID 1346877; active means well fitted inhibition curve with a large enough effect in the repeat runs, not every such curve was filed as active; further: series mostly up to about 51 µM)
How it was run: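 TRHR-expressing HEK293 cells loaded with calcium dye for 2 h at 37 C; compounds pre-incubated 5 min at room temperature before TRH challenge at 1 nM final. Intracellular calcium fluorescence read kinetically for 3 min; 15 concentrations in triplicate.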

[16] = biological target: Thyrotropin-releasing hormone receptor (Homo sapiens) (UniProt P34981); assay: qHTS assay to identify small molecule agonists of the thyrotropin-releasing hormone receptor (TRHR) signaling pathway (AID 1346891; calls by dose curve; further: series mostly up to about 58 µM)
How it was run: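 Kinetic fluorescence (3 min, 1 s intervals) reported intracellular calcium after compound transfer onto TRHR-Hek293 cells pre-loaded with dye for 2 h at 37 °C.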

[17] = biological target: Progesterone receptor (Homo sapiens) (UniProt P06401); assay: qHTS assay to identify small molecule agonists of the progesterone receptor (PR) signaling pathway (AID 1346784; calls by dose curve; further: nearly all actives have a fitted effect of over 30% in size)
How it was run: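 The screen uses PR-UAS-bla HEK 293T cells in charcoal-stripped serum (2%). Compounds are applied for 16 hr at 37C after a 6 hr pre-incubation, and reporter activity is detected with a FRET beta-lactamase substrate after 2 hr at room temperature.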

Chain of Thyrotropin receptor (Homo sapiens) (P16473 whole entry, looked up): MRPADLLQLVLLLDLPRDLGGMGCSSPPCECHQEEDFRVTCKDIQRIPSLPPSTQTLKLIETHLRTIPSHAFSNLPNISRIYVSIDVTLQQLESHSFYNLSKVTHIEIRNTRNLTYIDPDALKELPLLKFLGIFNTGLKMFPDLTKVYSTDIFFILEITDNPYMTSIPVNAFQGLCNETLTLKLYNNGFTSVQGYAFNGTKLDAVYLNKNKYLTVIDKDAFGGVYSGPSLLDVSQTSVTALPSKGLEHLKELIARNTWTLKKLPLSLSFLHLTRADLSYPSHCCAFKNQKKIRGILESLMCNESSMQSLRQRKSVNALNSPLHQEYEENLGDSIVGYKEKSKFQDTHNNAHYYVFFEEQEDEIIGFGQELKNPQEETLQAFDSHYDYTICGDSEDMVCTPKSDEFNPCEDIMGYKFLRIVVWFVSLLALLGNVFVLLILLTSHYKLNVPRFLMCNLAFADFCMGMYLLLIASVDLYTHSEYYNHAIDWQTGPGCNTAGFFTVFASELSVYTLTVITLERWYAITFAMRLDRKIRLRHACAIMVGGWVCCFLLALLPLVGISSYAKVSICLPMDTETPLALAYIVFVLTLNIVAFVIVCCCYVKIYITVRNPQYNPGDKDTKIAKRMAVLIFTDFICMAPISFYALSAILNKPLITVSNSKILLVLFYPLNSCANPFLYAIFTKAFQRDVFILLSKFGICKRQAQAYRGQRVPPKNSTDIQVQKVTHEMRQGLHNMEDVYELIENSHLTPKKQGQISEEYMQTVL
Chain of Progesterone receptor (Homo sapiens) (P06401 whole entry, looked up): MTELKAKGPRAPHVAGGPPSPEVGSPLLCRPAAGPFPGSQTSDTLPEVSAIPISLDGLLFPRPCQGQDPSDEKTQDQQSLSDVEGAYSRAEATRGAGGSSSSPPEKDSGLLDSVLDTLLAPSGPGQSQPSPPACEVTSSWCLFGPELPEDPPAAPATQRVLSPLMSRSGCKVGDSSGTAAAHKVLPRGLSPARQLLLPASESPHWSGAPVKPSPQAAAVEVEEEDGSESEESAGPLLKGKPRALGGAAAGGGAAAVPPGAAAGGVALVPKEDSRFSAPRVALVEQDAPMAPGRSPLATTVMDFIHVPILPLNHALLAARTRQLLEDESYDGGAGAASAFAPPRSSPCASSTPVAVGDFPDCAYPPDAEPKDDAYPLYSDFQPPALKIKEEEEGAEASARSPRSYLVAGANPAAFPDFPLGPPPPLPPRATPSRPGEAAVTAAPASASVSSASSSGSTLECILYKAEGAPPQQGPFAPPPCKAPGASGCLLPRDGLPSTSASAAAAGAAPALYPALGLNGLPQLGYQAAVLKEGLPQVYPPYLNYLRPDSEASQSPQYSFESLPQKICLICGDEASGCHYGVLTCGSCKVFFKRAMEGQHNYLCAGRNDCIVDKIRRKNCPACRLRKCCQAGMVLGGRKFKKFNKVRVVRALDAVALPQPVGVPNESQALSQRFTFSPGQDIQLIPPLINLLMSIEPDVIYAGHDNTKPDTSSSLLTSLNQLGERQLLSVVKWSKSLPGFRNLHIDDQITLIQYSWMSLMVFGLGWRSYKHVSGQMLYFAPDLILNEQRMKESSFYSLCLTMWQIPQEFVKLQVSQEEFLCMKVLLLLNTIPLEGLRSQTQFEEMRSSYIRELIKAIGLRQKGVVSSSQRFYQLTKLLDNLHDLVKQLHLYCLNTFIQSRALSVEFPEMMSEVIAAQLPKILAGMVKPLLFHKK
Chain of Thyrotropin-releasing hormone receptor (Homo sapiens) (P34981 whole entry, looked up): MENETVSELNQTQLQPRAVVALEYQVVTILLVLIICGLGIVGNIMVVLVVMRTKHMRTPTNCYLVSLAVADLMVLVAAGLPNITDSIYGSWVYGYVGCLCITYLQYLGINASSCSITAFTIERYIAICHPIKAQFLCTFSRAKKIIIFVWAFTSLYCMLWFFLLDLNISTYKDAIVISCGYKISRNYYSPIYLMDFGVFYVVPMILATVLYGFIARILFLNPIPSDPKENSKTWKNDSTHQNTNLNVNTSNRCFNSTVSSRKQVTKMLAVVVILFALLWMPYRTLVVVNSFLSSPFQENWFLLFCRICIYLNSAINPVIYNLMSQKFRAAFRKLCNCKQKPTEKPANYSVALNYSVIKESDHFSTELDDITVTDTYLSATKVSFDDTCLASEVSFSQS
Chain of Estrogen receptor (Homo sapiens) (P03372 whole entry, looked up): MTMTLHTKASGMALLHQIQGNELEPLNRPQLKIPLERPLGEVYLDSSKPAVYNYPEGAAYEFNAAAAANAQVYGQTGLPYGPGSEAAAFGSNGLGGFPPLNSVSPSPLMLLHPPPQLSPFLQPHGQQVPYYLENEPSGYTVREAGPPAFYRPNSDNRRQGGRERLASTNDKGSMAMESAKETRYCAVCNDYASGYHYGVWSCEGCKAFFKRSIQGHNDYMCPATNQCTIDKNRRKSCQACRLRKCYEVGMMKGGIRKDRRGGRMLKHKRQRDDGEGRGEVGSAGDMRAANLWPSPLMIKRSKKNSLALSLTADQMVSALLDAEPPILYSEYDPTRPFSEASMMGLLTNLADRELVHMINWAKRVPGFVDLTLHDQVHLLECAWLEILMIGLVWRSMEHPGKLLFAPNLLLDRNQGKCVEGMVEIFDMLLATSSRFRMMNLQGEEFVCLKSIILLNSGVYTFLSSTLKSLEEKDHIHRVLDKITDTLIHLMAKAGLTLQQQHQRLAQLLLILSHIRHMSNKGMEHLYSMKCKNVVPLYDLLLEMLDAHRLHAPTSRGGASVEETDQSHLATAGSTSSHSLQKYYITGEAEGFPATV

SMILES: CCC(=O)Nc1ccc(O)cc1
- Potency [1]: inactive
- Potency [2]: inactive
- Potency [3]: inactive
- outcome [4]: inactive
- Potency [5]: inactive
- outcome [6]: inactive
- Potency [7]: inactive
- Potency [8]: inactive
- Potency [9]: inactive
- Potency [10]: inactive
- Potency [11]: inactive
- outcome [12]: inactive
- outcome [13]: inactive
- outcome [14]: inactive
- outcome [15]: inactive
- Potency [16]: inactive

SMILES: CC(C)(CO)[C@@H](O)C(=O)NCCC(=O)O
- Potency [1]: inactive
- Potency [2]: inactive
- Potency [3]: inactive
- outcome [4]: inactive
- Potency [5]: inactive
- outcome [6]: inactive
- Potency [7]: inactive
- outcome [12]: inactive
- outcome [13]: inactive
- outcome [14]: inactive
- outcome [15]: inactive
- Potency [16]: inactive

SMILES: COC(=O)c1ccc2cc(C(=O)OC)ccc2c1
- Potency [1]: 9.93 µM (active)
- activity change, negative = cytotoxicity [2]: 2.92% [at 19 µM]
- activity change, negative = cytotoxicity [4]: -4.09% [at 19 µM]
- activation [5]: 0.0917% [at 19 µM]
- cAMP activity change [6]: 3.63% [at 18.9 µM]
- activity change, negative = inhibition [7]: -1.02% [at 19 µM]
- activity change, negative = cytotoxicity [8]: -3.99% [at 19 µM]
- activity change, negative = inhibition [9]: -25.1% [at 18.9 µM]
- Potency [10]: inactive
- activity change, negative = cytotoxicity [11]: -2.9% [at 19 µM]
- viability change, negative = cytotoxic [12]: 0.743% [at 15.8 µM]
- activity change, negative = cytotoxicity [13]: 8.9% [at 15.8 µM]
- activation [14]: 0.192% [at 15.8 µM]

SMILES: Nc1ccc2ccccc2c1S(=O)(=O)O
- Potency [1]: inactive
- Potency [2]: inactive
- Potency [3]: inactive
- outcome [4]: inactive
- outcome [6]: inactive
- Potency [7]: inactive
- Potency [8]: inactive
- Potency [17]: inactive
- Potency [10]: inactive
- Potency [11]: inactive
- outcome [12]: inactive
- outcome [13]: inactive
- outcome [14]: inactive
- outcome [15]: inactive
- Potency [16]: inactive

SMILES: CCOc1ccccc1N
- Potency [1]: inactive
- Potency [2]: 54.1 µM (active)
- Potency [5]: inactive
- outcome [6]: inactive
- Potency [7]: inactive
- Potency [17]: inactive
- Potency [9]: inactive
- Potency [10]: inactive
- outcome [12]: inactive
- outcome [13]: inactive
- outcome [14]: inactive

SMILES: CCCC1CCC(=O)O1 (stereo unspecified)
- Potency [1]: inactive
- Potency [2]: inactive
- Potency [3]: inactive
- outcome [4]: inactive
- outcome [6]: inactive
- Potency [7]: inactive
- Potency [8]: inactive
- Potency [17]: inactive
- Potency [10]: inactive
- Potency [11]: inactive
- outcome [12]: inactive
- outcome [13]: inactive
- outcome [14]: inactive
- outcome [15]: inactive
- Potency [16]: inactive

SMILES: CC/C=C\CCOC(=O)C(C)C
- Potency [1]: inactive
- Potency [2]: inactive
- outcome [4]: inactive
- Potency [5]: inactive
- outcome [6]: inactive
- Potency [7]: inactive
- Potency [8]: inactive
- Potency [17]: inactive
- Potency [9]: inactive
- Potency [10]: inactive
- outcome [12]: inactive
- outcome [13]: inactive
- outcome [14]: inactive
- outcome [15]: inactive
- Potency [16]: inactive

SMILES: NC/C=C/C(=O)O
- Potency [1]: inactive
- Potency [2]: inactive
- outcome [4]: inactive
- outcome [6]: inactive
- Potency [7]: inactive
- Potency [8]: inactive
- Potency [9]: inactive
- Potency [10]: inactive
- Potency [11]: inactive
- outcome [12]: inactive
- outcome [13]: inactive
- outcome [14]: inactive
- outcome [15]: inactive
- Potency [16]: inactive

SMILES: OCc1ccccc1O
- Potency [1]: inactive
- Potency [2]: inactive
- Potency [3]: inactive
- outcome [4]: inactive
- outcome [6]: inactive
- Potency [7]: inactive
- Potency [8]: inactive
- Potency [17]: inactive
- Potency [9]: inactive
- Potency [11]: inactive
- outcome [12]: inactive
- outcome [13]: inactive
- outcome [14]: inactive
- outcome [15]: inactive
- Potency [16]: inactive
